Drawing on PubChem BioAssay AID2205 (University of Pittsburgh Molecular Library Screening Center, 2009), this text covers % Hoechst-high responders, % tubulin-high responders and toxicity for 35 molecules.

Hit rate of the full screen: of about 200,000 compounds, about 1,600 (0.8%) were called active.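 How the source made its calls: active means plate Z-score above 3 for both tubulin-high and condensed-nucleus cell shares, with cell loss under 80%, at 10 µM; inactive means the rest, inconclusive results apart.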 The list comes from a sample in which actives are over-represented; it also holds similar structures and randomly drawn compounds.

A short description of the experiment: microtubule stabilizers in HeLa cells, primary screen, imaging, high-content imaging (AID 2205).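 On % tubulin-high responders: anti alpha tubulin signal scored within the nucleus-defined area of each cell.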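 On toxicity: 0% = mean cell density of plate MIN control wells and 100% = no cells.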 The note with it: HeLa tubulin immunostaining HCS, 24 h, at 10 µM; % Hoechst-high responders: measured here: nuclear condensation Hoechst responders, stronger effect = higher value, share of cells brighter than vehicle mean+2SD; % tubulin-high responders: stronger effect = higher value, share of cells brighter than vehicle mean+2SD; toxicity: measured here: cytotoxicity by cell density.
Regarding `COc1cccc(NC(=O)c2ccc(S(=O)(=O)N(C)C)cc2)c1`, the % Hoechst-high responders is 1.38%, the % tubulin-high responders is 3.01% (inactive) and the toxicity was 1.8%.
In the same order, the values of `COC(=O)CSC1=C(C#N)C(c2ccccc2OC)C(C(=O)OC)C(=O)N1` (stereo not given) are 1.9%, 3.79% (inactive) and 6.69%.
In the same order, the values of `CCCC(=O)Nc1nc2ccc(NC(=O)c3cccnc3)cc2s1` are 19.5%, 35.9% (active) and 55.8%.
On to `O=C(COC(=O)C1CCCCC1)Nc1ccc([N+](=O)[O-])cc1`, for which the % Hoechst-high responders worked out at 1.85%, the % tubulin-high responders was 1.8% (inactive) and the toxicity was determined as 7.95%.
`C/[N+]([O-])=C\c1ccc([N+](=O)[O-])o1`: the % Hoechst-high responders is 1.53%, the % tubulin-high responders is 1.72% (inactive) and the toxicity turned out to be 3.24%.
In the same order, the values of `C=CCn1cc(C(=O)NCc2ccc(Cl)cc2)c(=O)c2cc(S(=O)(=O)N(CC)CC)ccc21` are 2.4%, 2.86% (inactive) and 5.36%.
In the same order, the values of `CC(=O)Nc1ccc(S(=O)(=O)NC2(C(F)(F)F)C(=O)NC(C)=C2C#N)cc1` (stereo not given) are 0.651%, 0.947% (inactive) and 1.71%.
In the same order, the values of `CC1CCN(c2ccc([N+](=O)[O-])cc2C(N)=O)CC1` are 1.09%, 5.37% (inactive) and 13%.
On to `N/C(=N\OS(=O)(=O)c1cccc([N+](=O)[O-])c1)c1ccncc1`, for which the % Hoechst-high responders was determined as 2%, the % tubulin-high responders was 1.6% (inactive) and the toxicity was found to be 1.69%.
As for `CCC(C)NC(=O)/C=C/c1ccc(S(=O)(=O)NCc2ccco2)cc1` (stereo not given), the % Hoechst-high responders was 1.97%, the % tubulin-high responders was 1.46% (inactive) and the toxicity was determined as 3.99%.
Regarding `CCOc1cccc(/C=N/N2C(=O)CSC2=S)c1O`, the % Hoechst-high responders was determined as 1.52%, the % tubulin-high responders is 5.1% (inactive) and the toxicity came out at 14.4%.
In the same order, the values of `Cc1ccc(C2CC(=O)NC(SCC(=O)OCc3ccccc3)=C2C#N)o1` (stereo not given) are 13%, 33.6% (active) and 51.7%.
In the same order, the values of `Cc1[nH]n(-c2ccccc2)c(=O)c1/C=N/NC(=O)c1ccoc1C` are 1.51%, 1.79% (inactive) and 2.88%.
In the same order, the values of `Cc1cc(-c2csc(N)n2)c(C)n1Cc1ccccc1` are 3.06%, 0.459% (inactive) and 7.95%.
As to `CCOC(=O)C1=C(C)Nc2nc3ccccc3n2C1c1cccs1` (stereo not given), the % Hoechst-high responders worked out at 2.61%, the % tubulin-high responders was 1.67% (inactive) and the toxicity was found to be 7.26%.
Consider `CCN(CC)c1ccc(NC(=O)c2ccc(Cl)nc2)cc1`, for which the % Hoechst-high responders was found to be 27%, the % tubulin-high responders is 43% (active) and the toxicity was determined as 38.6%.
`CCS(=O)(=O)Nc1ccc(C2=NN(C(C)=O)C(c3cccs3)C2)cc1` (stereo not given): the % Hoechst-high responders stood at 60.7%, the % tubulin-high responders was 26.1% (active) and the toxicity stood at 26.6%.
Consider `Cc1ccc(S(=O)(=O)C2(S(=O)(=O)c3ccc(C)cc3)CCCC2)cc1`, for which the % Hoechst-high responders was found to be 39.1%, the % tubulin-high responders was 36.4% (active) and the toxicity was 67.7%.
Consider `COc1cc2c(cc1OC)C(c1ccc(C)o1)CC(=O)N2` (stereo not given), for which the % Hoechst-high responders was found to be 2.57%, the % tubulin-high responders was 2.94% (inactive) and the toxicity turned out to be 5.58%.
In the same order, the values of `CN(CC(=O)NC1CCCC1)S(=O)(=O)c1cnc[nH]1` are 1.61%, 4.66% (inactive) and 8.08%.
On to `CC(C)(C)c1nc2ccccc2c(=O)n1N1C(=O)c2ccccc2C1=O`, for which the % Hoechst-high responders turned out to be 13.9%, the % tubulin-high responders was 28.9% (active) and the toxicity amounted to 37.9%.
In the same order, the values of `Cc1ccc(-c2csc(SCC(=O)Nc3cc(C)on3)n2)cc1` are 0.903%, 2.28% (inactive) and 2.29%.
In the same order, the values of `CC1(C)CC(=O)C(CC(=O)N2CCC(Cc3ccccc3)CC2)C(=O)C1` are 2.54%, 4.67% (inactive) and 7.14%.
In the same order, the values of `FC(F)(F)c1nnc2ccc(N3CCN(c4ccccc4)CC3)nn12` are 1.98%, 0.88% (inactive) and 7.36%.
`COc1ccc([N+](=O)[O-])cc1NC(=O)CC1SC(=Nc2cccc(C)c2C)N(/N=C(\C)c2ccc(C)cc2)C1=O` (stereo not given): the % Hoechst-high responders was 1.74%, the % tubulin-high responders was 1.39% (inactive) and the toxicity amounted to 6.54%.
As for `CCOC(=O)CSC1=C(C#N)C(c2ccco2)C(C(=O)OCc2ccccc2)=C(C)N1` (stereo not given), the % Hoechst-high responders amounted to 31.7%, the % tubulin-high responders is 50.8% (active) and the toxicity came out at 30%.
On to `CCCCc1cc2c(s1)CCCC/C2=N/O`, for which the % Hoechst-high responders amounted to 1.99%, the % tubulin-high responders was 5.07% (inactive) and the toxicity was 0.0044%.
On to `Cc1ccc(Nc2ccccc2N)cc1`, for which the % Hoechst-high responders came out at 19%, the % tubulin-high responders was 25.1% (active) and the toxicity was 21.1%.
In the same order, the values of `CCC(C)(C(=O)Nc1ccccc1C)N(C(=O)CNC(C)=O)c1ccc(C)cc1` (stereo not given) are 3.25%, 4.21% (inactive) and 4.1%.
Turning to `CCc1ccccc1NC(=O)Cc1cn(C)c2ccccc12`, the % Hoechst-high responders is 1.88%, the % tubulin-high responders was 2.42% (inactive) and the toxicity was 1.32%.
In the same order, the values of `O=S(=O)(c1ccc(F)cc1)N1CCN(C(=S)NCc2ccco2)CC1` are 3.02%, 4.87% (inactive) and 5.01%.
`CCN(CC)C(=O)C(=O)c1cn(CC(=O)NCc2ccc3c(c2)OCO3)c2ccccc12`: the % Hoechst-high responders amounted to 2.88%, the % tubulin-high responders is 3.53% (inactive) and the toxicity amounted to 7.75%.
In the same order, the values of `S=C(NCc1ccc2c(c1)OCO2)NCc1ccco1` are 2%, 2.06% (inactive) and 3.56%.
On to `CCOc1cccc(/C=C/c2ccc3ccccc3n2)c1OC(C)=O`, for which the % Hoechst-high responders worked out at 3.95%, the % tubulin-high responders was 5.51% (inactive) and the toxicity worked out at 3.2%.
With `COc1ccc(-c2[nH]ncc2CN(C)Cc2c(C)n[nH]c2C)c(OC)c1`, the % Hoechst-high responders worked out at 1.45%, the % tubulin-high responders was 3.81% (inactive) and the toxicity was found to be 16.7%.
